# Out of some 420,000 compounds screened, about 64,000 (15%) were called active. Another 27% or so got no clear call; they are omitted. The list is a sample of the results. Unmarked numbers belong to inactive results. The call rests on the fitted dose curve; in most records, active means well fitted inhibition curve with a large enough effect; inconclusive means small, poorly fitted or top-dose-only effect; inactive means flat fitted curve, though single readings scatter.
# Experiment: qHTS for Inhibitors of human tyrosyl-DNA phosphodiesterase 1 (TDP1): qHTS in cells in absence of CPT; further: nearly all actives have a fitted effect of over 55% in size
# Settings: DT40 Tdp1-/- hTDP1 cells, no CPT, ATP luminescence, 48 h; activity change, negative = growth inhibition: at 46.2 µM (top of the series)
# Method in brief: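 Camptothecin absent (DMSO only). Human TDP1-complemented DT40 knockout cells, 400 cells/well, 37 °C for minimum 48 hr; ATP measured via CellTiter-Glo, 30 min dark incubation, luminescence.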
# On the % scale 0 is the no-effect control and ±100 the full control effect; potency means the concentration at half of the fitted maximal effect.
SMILES,"activity change, negative = growth inhibition",Potency
COC(=O)c1c(C)[nH]c(C(=O)NCCc2ccc(S(N)(=O)=O)cc2)c1C,2.2%,–
Cc1cccc(C)c1NC(=O)CNC(=O)Cc1ccc(Br)cc1,-15.9%,–
O=C(CSCC(=O)Nc1cccc([N+](=O)[O-])c1)Nc1ccccc1,-19.4%,–
Cc1cc(C(F)(F)F)nc(SCC(=O)Nc2nccs2)n1,8.5%,–
NC(=O)C1CCN(C(=O)c2ccc(C(F)(F)F)cc2)CC1,10%,–
COc1ccc(OC)c(CCNC(=O)CCCn2c(=O)c3cccn3c3cccnc32)c1,–,20.6 µM (active)
CCCS(=O)(=O)C(=C1Nc2ccccc2N1)S(=O)(=O)CCC,-3.88%,–
Cc1cccc(C(=O)OC(C)CN2CCCC2)c1 (stereo not drawn),-17.1%,–
O=C(CCn1c(=S)[nH]c2ccccc2c1=O)NCCCN1CCCC1=O,-4.12%,–
COc1ccc(S(=O)(=O)N(C)C[C@H]2Oc3c(NC(=O)Nc4ccc5c(c4)OCO5)cccc3C(=O)N([C@H](C)CO)C[C@@H]2C)cc1,–,20.6 µM (active)
Cc1ccc(NC(=O)c2cccc(N(C)C)c2)cc1NC(=O)c1ccc(O)cc1,-28.1%,–
O=C(Nc1cccc2cccnc12)c1cccc(N2C(=O)CCC2=O)c1,-26.4%,–
Cc1ccc(Sc2cc(C(=O)c3ccccc3C(=O)O)ccc2[N+](=O)[O-])cc1,23.2%,–
CC(C)CCN1NC2(CCC(C)CC2)NC1=S (stereo not drawn),2.78%,–
Cc1cc(NC(=O)CN2C(=O)NC(CC(C)C)C2=O)no1 (stereo not drawn),17.8%,–
COc1ccc(/C=C/C(=O)Nc2ccc(C34CC5CC(CC(O)(C5)C3)C4)cc2)cc1OC,–,1.3 µM (active)
CCS(=O)(=O)N1CCCC(C(=O)NCCCN(C)Cc2ccccc2)C1 (stereo not drawn),2.93%,–
COc1ccc2c(CC(=O)N3CCc4cc(OC)c(OC)cc4C3)coc2c1,-3.86%,–
COc1ccc2oc(=O)c(C(=O)NCc3ccccn3)cc2c1,-20.1%,–
CN1CCN(S(=O)(=O)c2ccc(NC(=O)c3ccco3)cc2)CC1,3.04%,–
CC1(C)O[C@@H]2[C@H](O1)[C@@H](CO)O[C@H]2n1c(N2CCCCC2)nc2c(N)ncnc21,-5.36%,–

SMILES,"activity change, negative = growth inhibition",Potency
O=C(/C=C\NCC(=O)c1ccccc1)c1ccccc1,-16.2%,–
O=C(O)C1=NN(c2c(F)c(F)cc(F)c2F)C(=O)CC1,13%,–
O=C(NCc1cccnc1)C12CC3CC(CC(C3)C1)C2,-20.2%,–
CC(C)NC(=O)N1CCN(c2ccncc2S(=O)(=O)N2CCCCC2)CC1,12.7%,–
CC(=O)c1c(-c2ccccc2)c2ccccc2[nH]c1=O,-0.0692%,–
COCCNc1nc2nonc2nc1N1CCCC1c1nccs1 (stereo not drawn),3.79%,–
COc1ccccc1CNC(=O)CCCN1C(=O)NC2(CCCC2)C1=O,-6.56%,–
CC1CCN(C(=S)c2cccc(O)c2)CC1,-4.71%,–
COc1ccc(NC(=O)C(=O)NCC(=O)Nc2cccc(C(F)(F)F)c2)cc1,10%,–
O=C(NC1CC1)C1CCCN(C(=O)NC2CCCCC2)C1 (stereo not drawn),11.4%,–
COc1ccc(/C=C/c2ccccn2)cc1OC,–,12.6 µM (active)
Cc1ccc(-n2c(=O)cc(N3CCN(Cc4ccccc4)CC3)[nH]c2=O)cc1,-10.6%,–
CCn1c(SCC(=O)N2CCCC2=O)nc2ccccc21,9.74%,–
COc1ccc(CCNc2ncnc3nc[nH]c23)cc1OC,–,11.6 µM (active)
O=C(NCCN1CCOCC1)c1ccc2c(c1)ncn2C1CCCC1,3.13%,–
Cc1c(-c2ccccc2)n[nH]c1C(=O)N=Nc1c(O)[nH]c2ccccc12,–,23.1 µM (active)
Cc1cccn2cc(-c3cccc(S(=O)(=O)N4CCCCC4)c3)nc12,-29.2%,–
COc1ccc2c(c1)c(=O)c(S(=O)(=O)c1ccc(F)cc1)cn2CC(=O)Nc1ccc(C)cc1C,24.6%,–
Cc1cc(N2CCN(c3ccc(F)cc3)CC2)n2ncnc2n1,–,16.4 µM (active)
CCOC(=O)C1=C(c2ccccc2)Nc2ncnn2C1c1ccc(Cl)cc1 (stereo not drawn),–,18.4 µM (active)
O=C(COc1ccccc1F)Nc1ccc(C(=O)OCc2cc(=O)n3nc(C4CC4)sc3n2)cc1,-5.03%,–

SMILES,"activity change, negative = growth inhibition",Potency
c1ccc(C2CNCc3c2ccc2ccccc32)cc1 (stereo not drawn),–,16.4 µM (active)
CCN(CC)CC(=O)c1c[nH]c2ccc(OC)cc12,-1.44%,–
Nc1cc2c(cc1Br)-c1ccc(F)cc1C2=O,-10.1%,–
C/C(CC(=O)Nc1ccc(Cl)cc1)=N\NC(=O)C(=O)NCCO,-17%,–
Cc1ccsc1C(=O)OCC(=O)c1cc2ccccc2o1,-9.66%,–
CC1(C(=O)NS(=O)(=O)c2ccccc2)CCN1C(=O)C1CCCCC1 (stereo not drawn),-13.8%,–
CCCCOc1ccc(C(=O)NCC(=O)OCC(=O)c2c(N)n(C)c(=O)n(C)c2=O)cc1,-16.3%,–
COc1ccc(-c2noc(-c3ccc(C)cc3)n2)cc1,-25.9%,–
O=C(CCN1C(=O)C2CCCCC2C1=O)Nc1ccc(OC(F)F)cc1 (stereo not drawn),-2.98%,–
O=C(CN1CCOCC1)Nc1c(Cl)cc(Cl)cc1Cl,10.4%,–
COc1ccc2[nH]c3c(=O)n(Cc4ccco4)cnc3c2c1,-29.2%,–
Cn1c(=O)[nH]c(=O)c2c1nc(CN(Cc1ccccc1)Cc1ccccc1)n2CCN1CCOCC1,-27.6%,–
CCNC(=O)c1cc2n(n1)CCCN(Cc1ccc(C)cc1)C2=O,-21.3%,–
CCOC(=O)C1CCN(C(=O)CC2C(=O)N(Cc3ccccc3)C(C)c3nc4ccccc4n32)CC1 (stereo not drawn),-12.5%,–
CCc1ccc(C(=O)NN=C2CCCCCC2)s1,5.13%,–
COc1cccc(Cn2c(=O)c(CCc3ccccc3)nc3cnc(N(C)C)nc32)c1,-6.83%,–
CN(C(=N)N)c1ccc(/C=C2\C=Cc3ccccc32)cc1,–,2.82 µM (active)
O=C(COC(=O)c1ccncc1)c1ccccc1,-1.61%,–
C/C(=N\NC(=O)CC(C)C)c1c(C(F)(F)F)[nH]n(-c2nc3ccccc3s2)c1=O,-8.53%,–
CN(c1ccccn1)c1ncnc2[nH]ncc12,18.8%,–
CC1(C)CN(CCc2ccccc2)C(=O)[C@H]1CC(=O)Nc1ccc(Br)cc1,-22%,–

# Reference: PubChem BioAssay AID686978 (National Center for Advancing Translational Sciences (NCATS), 2013)
